From publication PMC11006913
Numbering of substitutions follows the chain as printed.

target: T1, VENTX (Homo sapiens, UniProt O95231 78-163, R121Q); assay: PBM; 200 nM protein, PBS; conditions: dsDNA, one strand shown
T1 sequence: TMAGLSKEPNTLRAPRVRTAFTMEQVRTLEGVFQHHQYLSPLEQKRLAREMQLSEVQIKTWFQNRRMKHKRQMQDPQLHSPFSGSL

Sequence	binding signal
CGAGACCG	8.25 upbm affinity estimate (log intensity, higher = more binding, comparable within an allelic series)
AACGATTA	11.2 upbm affinity estimate (log intensity, higher = more binding, comparable within an allelic series)
ATTATGTC	10.5 upbm affinity estimate (log intensity, higher = more binding, comparable within an allelic series)
AATATTTG	9.84 upbm affinity estimate (log intensity, higher = more binding, comparable within an allelic series)
GTCTCCAC	8.1 upbm affinity estimate (log intensity, higher = more binding, comparable within an allelic series)
ATTAGTGG	11.7 upbm affinity estimate (log intensity, higher = more binding, comparable within an allelic series)
ACGTAATA	10.2 upbm affinity estimate (log intensity, higher = more binding, comparable within an allelic series)
CGATTAAG	11.4 upbm affinity estimate (log intensity, higher = more binding, comparable within an allelic series)
GGTCGGGA	8.05 upbm affinity estimate (log intensity, higher = more binding, comparable within an allelic series)
CGAGCCAC	8.17 upbm affinity estimate (log intensity, higher = more binding, comparable within an allelic series)
TAATGGGA	11.5 upbm affinity estimate (log intensity, higher = more binding, comparable within an allelic series)
GCCGGCAC	7.98 upbm affinity estimate (log intensity, higher = more binding, comparable within an allelic series)
GTCCACGA	8.05 upbm affinity estimate (log intensity, higher = more binding, comparable within an allelic series)
CCAAATTA	10.8 upbm affinity estimate (log intensity, higher = more binding, comparable within an allelic series)
CCCCATTA	11.5 upbm affinity estimate (log intensity, higher = more binding, comparable within an allelic series)
AATCCATT	10.1 upbm affinity estimate (log intensity, higher = more binding, comparable within an allelic series)
CGCTAGGC	8.19 upbm affinity estimate (log intensity, higher = more binding, comparable within an allelic series)
AAACTAAT	11 upbm affinity estimate (log intensity, higher = more binding, comparable within an allelic series)
CTCGGACC	8.07 upbm affinity estimate (log intensity, higher = more binding, comparable within an allelic series)
ACCGATTA	11.5 upbm affinity estimate (log intensity, higher = more binding, comparable within an allelic series)

Sequence	binding signal
CCGAGCCC	8.05 upbm affinity estimate (log intensity, higher = more binding, comparable within an allelic series)
CTACCCGC	8.06 upbm affinity estimate (log intensity, higher = more binding, comparable within an allelic series)
CACTGCGC	8.04 upbm affinity estimate (log intensity, higher = more binding, comparable within an allelic series)
GCTCCGCC	8.31 upbm affinity estimate (log intensity, higher = more binding, comparable within an allelic series)
CCCCGTAC	8.03 upbm affinity estimate (log intensity, higher = more binding, comparable within an allelic series)
GCTAAATA	10.1 upbm affinity estimate (log intensity, higher = more binding, comparable within an allelic series)
CTCGTGGC	8.11 upbm affinity estimate (log intensity, higher = more binding, comparable within an allelic series)
CATTAGAA	10.5 upbm affinity estimate (log intensity, higher = more binding, comparable within an allelic series)
AAATATCT	9.87 upbm affinity estimate (log intensity, higher = more binding, comparable within an allelic series)
AGGTCAGG	8.18 upbm affinity estimate (log intensity, higher = more binding, comparable within an allelic series)
CTAATGGC	12 upbm affinity estimate (log intensity, higher = more binding, comparable within an allelic series)
CCGATTAA	11.3 upbm affinity estimate (log intensity, higher = more binding, comparable within an allelic series)
CGATTAAC	11.4 upbm affinity estimate (log intensity, higher = more binding, comparable within an allelic series)
AGCCCGAA	8.34 upbm affinity estimate (log intensity, higher = more binding, comparable within an allelic series)
ACCTATTA	11.4 upbm affinity estimate (log intensity, higher = more binding, comparable within an allelic series)
ACCACGCC	7.95 upbm affinity estimate (log intensity, higher = more binding, comparable within an allelic series)
TCGATTAA	11.4 upbm affinity estimate (log intensity, higher = more binding, comparable within an allelic series)
CGCATGCG	8.34 upbm affinity estimate (log intensity, higher = more binding, comparable within an allelic series)
CCCATTAC	11.4 upbm affinity estimate (log intensity, higher = more binding, comparable within an allelic series)

target: T2, VENTX (Homo sapiens, UniProt O95231 78-163); assay: PBM; 200 nM protein, PBS; conditions: dsDNA, one strand shown
T2 sequence: T1 sequence with Q44R

Sequence	binding signal
CGAGACCG	8.39 upbm affinity estimate (log intensity, higher = more binding, comparable within an allelic series)
AACGATTA	12.3 upbm affinity estimate (log intensity, higher = more binding, comparable within an allelic series)
ATTATGTC	11 upbm affinity estimate (log intensity, higher = more binding, comparable within an allelic series)
AATATTTG	10 upbm affinity estimate (log intensity, higher = more binding, comparable within an allelic series)
GTCTCCAC	8.02 upbm affinity estimate (log intensity, higher = more binding, comparable within an allelic series)
ATTAGTGG	12.3 upbm affinity estimate (log intensity, higher = more binding, comparable within an allelic series)
ACGTAATA	10.5 upbm affinity estimate (log intensity, higher = more binding, comparable within an allelic series)
CGATTAAG	12.4 upbm affinity estimate (log intensity, higher = more binding, comparable within an allelic series)
GGTCGGGA	8.36 upbm affinity estimate (log intensity, higher = more binding, comparable within an allelic series)
CGAGCCAC	8.51 upbm affinity estimate (log intensity, higher = more binding, comparable within an allelic series)
TAATGGGA	12.4 upbm affinity estimate (log intensity, higher = more binding, comparable within an allelic series)
GCCGGCAC	7.91 upbm affinity estimate (log intensity, higher = more binding, comparable within an allelic series)
GTCCACGA	7.92 upbm affinity estimate (log intensity, higher = more binding, comparable within an allelic series)
CCAAATTA	11.4 upbm affinity estimate (log intensity, higher = more binding, comparable within an allelic series)
CCCCATTA	12.3 upbm affinity estimate (log intensity, higher = more binding, comparable within an allelic series)
AATCCATT	10.5 upbm affinity estimate (log intensity, higher = more binding, comparable within an allelic series)
CGCTAGGC	8.31 upbm affinity estimate (log intensity, higher = more binding, comparable within an allelic series)
AAACTAAT	11.7 upbm affinity estimate (log intensity, higher = more binding, comparable within an allelic series)
CTCGGACC	8.13 upbm affinity estimate (log intensity, higher = more binding, comparable within an allelic series)
ACCGATTA	12.9 upbm affinity estimate (log intensity, higher = more binding, comparable within an allelic series)

Sequence	binding signal
CCGAGCCC	8.08 upbm affinity estimate (log intensity, higher = more binding, comparable within an allelic series)
CTACCCGC	8.07 upbm affinity estimate (log intensity, higher = more binding, comparable within an allelic series)
CACTGCGC	8.14 upbm affinity estimate (log intensity, higher = more binding, comparable within an allelic series)
GCTCCGCC	8.4 upbm affinity estimate (log intensity, higher = more binding, comparable within an allelic series)
CCCCGTAC	8.06 upbm affinity estimate (log intensity, higher = more binding, comparable within an allelic series)
GCTAAATA	10.6 upbm affinity estimate (log intensity, higher = more binding, comparable within an allelic series)
CTCGTGGC	8.09 upbm affinity estimate (log intensity, higher = more binding, comparable within an allelic series)
CATTAGAA	11.1 upbm affinity estimate (log intensity, higher = more binding, comparable within an allelic series)
AAATATCT	10 upbm affinity estimate (log intensity, higher = more binding, comparable within an allelic series)
AGGTCAGG	8.14 upbm affinity estimate (log intensity, higher = more binding, comparable within an allelic series)
CTAATGGC	12.7 upbm affinity estimate (log intensity, higher = more binding, comparable within an allelic series)
CCGATTAA	12.5 upbm affinity estimate (log intensity, higher = more binding, comparable within an allelic series)
CGATTAAC	12.4 upbm affinity estimate (log intensity, higher = more binding, comparable within an allelic series)
AGCCCGAA	8.32 upbm affinity estimate (log intensity, higher = more binding, comparable within an allelic series)
ACCTATTA	12 upbm affinity estimate (log intensity, higher = more binding, comparable within an allelic series)
ACCACGCC	8.09 upbm affinity estimate (log intensity, higher = more binding, comparable within an allelic series)
TCGATTAA	12.3 upbm affinity estimate (log intensity, higher = more binding, comparable within an allelic series)
CGCATGCG	8.73 upbm affinity estimate (log intensity, higher = more binding, comparable within an allelic series)
CCCATTAC	12.4 upbm affinity estimate (log intensity, higher = more binding, comparable within an allelic series)

target: T3, VENTX (Homo sapiens, UniProt O95231 78-163, Y115F); assay: PBM; 200 nM protein, PBS; conditions: dsDNA, one strand shown
T3 sequence: T1 sequence with Y38F, Q44R

Sequence	binding signal
CGAGACCG	8.28 upbm affinity estimate (log intensity, higher = more binding, comparable within an allelic series)
AACGATTA	11.3 upbm affinity estimate (log intensity, higher = more binding, comparable within an allelic series)
ATTATGTC	10.4 upbm affinity estimate (log intensity, higher = more binding, comparable within an allelic series)
AATATTTG	9.7 upbm affinity estimate (log intensity, higher = more binding, comparable within an allelic series)
GTCTCCAC	8.1 upbm affinity estimate (log intensity, higher = more binding, comparable within an allelic series)
ATTAGTGG	11.4 upbm affinity estimate (log intensity, higher = more binding, comparable within an allelic series)
ACGTAATA	10.1 upbm affinity estimate (log intensity, higher = more binding, comparable within an allelic series)
CGATTAAG	11.3 upbm affinity estimate (log intensity, higher = more binding, comparable within an allelic series)
GGTCGGGA	8.02 upbm affinity estimate (log intensity, higher = more binding, comparable within an allelic series)
CGAGCCAC	8.31 upbm affinity estimate (log intensity, higher = more binding, comparable within an allelic series)
TAATGGGA	11.3 upbm affinity estimate (log intensity, higher = more binding, comparable within an allelic series)
GCCGGCAC	7.98 upbm affinity estimate (log intensity, higher = more binding, comparable within an allelic series)
GTCCACGA	7.98 upbm affinity estimate (log intensity, higher = more binding, comparable within an allelic series)
CCAAATTA	10.8 upbm affinity estimate (log intensity, higher = more binding, comparable within an allelic series)
CCCCATTA	11.3 upbm affinity estimate (log intensity, higher = more binding, comparable within an allelic series)
AATCCATT	9.94 upbm affinity estimate (log intensity, higher = more binding, comparable within an allelic series)
CGCTAGGC	8.19 upbm affinity estimate (log intensity, higher = more binding, comparable within an allelic series)
AAACTAAT	11 upbm affinity estimate (log intensity, higher = more binding, comparable within an allelic series)
CTCGGACC	8.15 upbm affinity estimate (log intensity, higher = more binding, comparable within an allelic series)
ACCGATTA	11.5 upbm affinity estimate (log intensity, higher = more binding, comparable within an allelic series)

Sequence	binding signal
CCGAGCCC	8.04 upbm affinity estimate (log intensity, higher = more binding, comparable within an allelic series)
CTACCCGC	8.08 upbm affinity estimate (log intensity, higher = more binding, comparable within an allelic series)
CACTGCGC	8.18 upbm affinity estimate (log intensity, higher = more binding, comparable within an allelic series)
GCTCCGCC	8.22 upbm affinity estimate (log intensity, higher = more binding, comparable within an allelic series)
CCCCGTAC	8.02 upbm affinity estimate (log intensity, higher = more binding, comparable within an allelic series)
GCTAAATA	10 upbm affinity estimate (log intensity, higher = more binding, comparable within an allelic series)
CTCGTGGC	8.12 upbm affinity estimate (log intensity, higher = more binding, comparable within an allelic series)
CATTAGAA	10.4 upbm affinity estimate (log intensity, higher = more binding, comparable within an allelic series)
AAATATCT	9.74 upbm affinity estimate (log intensity, higher = more binding, comparable within an allelic series)
AGGTCAGG	8.06 upbm affinity estimate (log intensity, higher = more binding, comparable within an allelic series)
CTAATGGC	11.8 upbm affinity estimate (log intensity, higher = more binding, comparable within an allelic series)
CCGATTAA	11.3 upbm affinity estimate (log intensity, higher = more binding, comparable within an allelic series)
CGATTAAC	11.3 upbm affinity estimate (log intensity, higher = more binding, comparable within an allelic series)
AGCCCGAA	8.13 upbm affinity estimate (log intensity, higher = more binding, comparable within an allelic series)
ACCTATTA	11.1 upbm affinity estimate (log intensity, higher = more binding, comparable within an allelic series)
ACCACGCC	7.97 upbm affinity estimate (log intensity, higher = more binding, comparable within an allelic series)
TCGATTAA	11.2 upbm affinity estimate (log intensity, higher = more binding, comparable within an allelic series)
CGCATGCG	8.4 upbm affinity estimate (log intensity, higher = more binding, comparable within an allelic series)
CCCATTAC	11.2 upbm affinity estimate (log intensity, higher = more binding, comparable within an allelic series)
